The list is not random: actives were taken first. Their share in the collection is about 0.91%.
QS inhibitor = S. aureus quorum sensing inhibitors, primary screen, RNAIII-GFP reporter, flow cytometry; S. aureus RN6390 RNAIII-GFP reporter, AIP-induced, flow cytometry 3 h; inhibition, % at 2 µM; 0.3% of 24,000 active; AID 527, 2006;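 active = share of bacteria positive for the green fluorescent reporter and its mean brightness both inhibited by 50% or more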;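 also: 0% = AIP-stimulated control and 100% = unstimulated bacteria without AIP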
Prostate diff = activators of LNCaP prostate cell differentiation, primary screen, flow cytometry side scatter. 4 d. side scatter shift, % at 10 µM. 0.56% of 24,000 active;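 active = side scatter shift above 30%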;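 also: androgen-responsive LNCaP prostate cancer cells in charcoal-stripped serum medium; percent of cells past a gate set so DMSO wells show 10% shift; higher shift means more granular cells and more differentiation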
An asterisk follows results filed as active.

`CCc1ccc(-c2nc(CN3CCC(C(=O)NCCN(CC)c4ccccc4)CC3)c(C)o2)cc1` gave QS inhibitor 10 and Prostate diff 32*.
`CNC(=O)C1C2C=CC3(O2)C1C(=O)N(C1CC1)C3C(=O)NCc1ccc(OC)cc1` (stereo not given) gave QS inhibitor 0 and Prostate diff 4.
Screening CCOc1ccccc1N1CCN(c2nc3ccccc3nc2C(C#N)C(=O)OC)CC1 (stereo not given) returned QS inhibitor 0 and Prostate diff 5.
Screening NC(=O)CN1CCN(C(=O)NC2CCCCC2)CC1 returned QS inhibitor -2 and Prostate diff 7.
CCN1CCN(c2cc(C)c3cc(NC(=O)c4ccc(Br)o4)ccc3n2)CC1 was read as QS inhibitor -4 and Prostate diff 53*.
For COc1ccc(N(CC(=O)N2CC=C(c3ccccc3)CC2)S(=O)(=O)c2c(C)noc2C)cc1 the results were QS inhibitor 17 and Prostate diff 4.
CCC(C)NC(=O)Cn1c(=O)n(CCCCC(=O)NCc2ccco2)c(=O)c2ccccc21 (stereo not given) was read as QS inhibitor 3 and Prostate diff 2.
`Cc1nn(C(C)(C)C)c(OC(=O)C2CCCC2)c1S(=O)(=O)c1ccccc1` gave QS inhibitor 89* and Prostate diff 5.
`CC(C)(C)NS(=O)(=O)c1ccc(CCC(=O)O)cc1` gave QS inhibitor -1 and Prostate diff 10.
c1ccc(N2CCN(c3nnc(Cc4cccnc4)c4ccccc34)CC2)nc1 was read as QS inhibitor 2 and Prostate diff 30*.
Screening Cn1nc(-c2ccc(Cl)cc2)c2cc(C(=O)NCCCN3CCCC3)sc21 returned QS inhibitor -1 and Prostate diff 62*.
For O=c1cc(N2CCC(Cc3ccccc3)CC2)[nH]c(=O)n1C1CCCCC1 the results were QS inhibitor 16 and Prostate diff 18.
Screening CCN1CCN(c2cc(C)c3cc(NC(=O)c4ccncc4)ccc3n2)CC1 returned QS inhibitor -5 and Prostate diff 11.
For COc1ccc2c(c1)CCc1c(C(=O)Nc3cc(C)n(Cc4ccc(Cl)cc4)n3)noc1-2 the results were QS inhibitor 3 and Prostate diff 62*.
Screening Cc1ccc(C(=O)N2CCCC(c3nc4c(nnn4Cc4ccccc4)c(=O)[nH]3)C2)cc1 (stereo not given) returned QS inhibitor 3 and Prostate diff 13.
Cn1cc(/C=N/n2cnc3sc4c(c3c2=O)CCCC4)c2ccccc21 was read as QS inhibitor 68* and Prostate diff 2.
N#Cc1c(NC(NC(=O)c2ccco2)C(=O)c2ccccc2)sc2c1CCCC2 (stereo not given) was read as QS inhibitor 84* and Prostate diff 2.
For O=C(NCCN1CCc2ccccc2C1)Nc1ccc(F)cc1 the results were QS inhibitor -5 and Prostate diff 7.
CCOc1cccc2cc(-c3nnc(NCc4ccco4)s3)c(=O)oc12 was read as QS inhibitor 0 and Prostate diff 9.
For Cn1nc(-c2ccc(Cl)cc2)c2cc(C(=O)N3CCC(N4CCCCC4)CC3)sc21 the results were QS inhibitor -1 and Prostate diff 14.
Screening Cc1cc(N2CCC(N(C)C3CCCC3)CC2)nc2cc(O)ccc12 returned QS inhibitor 0 and Prostate diff 44*.
For Cc1ccccc1-c1nc(CN2CCC(C(=O)O)CC2)c(C)o1 the results were QS inhibitor -7 and Prostate diff 4.
`Cn1c(/C=N/n2cnnc2)nc2ccccc21` gave QS inhibitor -3 and Prostate diff 3.
`CCN(CCNC(=O)C1CCN(Cc2nc(-c3ccc(Cl)cc3)oc2C)CC1)c1ccccc1` gave QS inhibitor 1 and Prostate diff 66*.
Cn1c(=O)c2c3c(sc2n2c(SCc4ccccc4)nnc12)CCCC3 was read as QS inhibitor 64* and Prostate diff 3.
`Cc1ccc(N(C(C)C(=O)O)S(=O)(=O)c2c(C)n[nH]c2C)cc1` (stereo not given) gave QS inhibitor 1 and Prostate diff 8.
`CC1=C(C(N)=O)C(c2cccnc2)n2nc(-c3cccc(Cl)c3)nc2N1` (stereo not given) gave QS inhibitor 1 and Prostate diff 3.
`CCN(CC)c1ncnc2sc(C(=O)N3CCN(c4ccc(OC)cc4)CC3)c(C)c12` gave QS inhibitor 11 and Prostate diff 8.
O=C(NCCCN1CCOCC1)c1cc(-c2ccc3c(c2)OCO3)nc2ccccc12 was read as QS inhibitor -4 and Prostate diff 12.
Screening COc1ccc(CCNC(=O)C2CCN(Cc3nc(-c4ccccc4C)oc3C)CC2)cc1OC returned QS inhibitor -3 and Prostate diff 11.
Screening Cc1ccccc1-c1nc(CN2CCC(C(=O)NCCC3=CCCCC3)CC2)c(C)o1 returned QS inhibitor 13 and Prostate diff 34*.
For N=c1n(CCO)c2ccccc2n1CCOc1ccc(Cl)cc1Cl the results were QS inhibitor -2 and Prostate diff 39*.
`COC(=O)C1C(=O)C2=C(CC1C)NC(C)=C(C(=O)OCCOc1ccccc1)C2c1ccc(C)o1` (stereo not given) gave QS inhibitor -8 and Prostate diff 10.
CCN1CCN(C(c2cccs2)C(C)NC(=O)c2ccccc2F)CC1 (stereo not given) was read as QS inhibitor -5 and Prostate diff 6.
Screening CCN1CCCC1CNC(=O)c1cc2c(-c3cccc(OC)c3)nn(C)c2s1 (stereo not given) returned QS inhibitor 1 and Prostate diff 23.
Screening COC(=O)c1ccc2c(=O)n(Cc3ccco3)c(SCC(=O)Nc3ccc(C)c(Cl)c3)nc2c1 returned QS inhibitor 3 and Prostate diff 34*.
For C/C(=N/N=C1/NC(=O)CC(C(=O)Nc2ccccc2)S1)c1cccs1 (stereo not given) the results were QS inhibitor 38.
For CCOC(=O)C1=C(C)N=c2s/c(=C\c3cccn3C)c(=O)n2C1c1cccc(OC)c1OC (stereo not given) the results were QS inhibitor 6 and Prostate diff 11.
For O=C(Nc1nc2ccccc2s1)C1CC(=O)N(c2ccc(F)cc2)C1 (stereo not given) the results were QS inhibitor -2.
For COc1ccc(N(CC(=O)Nc2nc3ccc(C)cc3s2)S(=O)(=O)c2c(C)nn(C)c2C)cc1 the results were QS inhibitor 66* and Prostate diff 6.
`COC(=O)c1cc(-c2ccccc2)sc1NC(=O)c1cc(C)on1` gave QS inhibitor -1 and Prostate diff 35*.
CCOC(=O)c1cnc2nc(C)[nH]n2c1=O was read as QS inhibitor -1 and Prostate diff 2.
`CC1CCN(S(=O)(=O)c2ccc3ncn(CC(=O)N(C)Cc4ccccc4)c(=O)c3c2)CC1` gave QS inhibitor -2 and Prostate diff 9.
For Cc1cc(N2CCOCC2)nc2ccc(NC(=O)C3CCC(C)CC3)cc12 (stereo not given) the results were QS inhibitor 1 and Prostate diff 8.
For CS(=O)(=O)Nc1ccc(C(=O)NCc2ccco2)cc1 the results were QS inhibitor -1 and Prostate diff 5.
For Cc1nc2c3c(-c4ccccc4)nc(N4CCOCC4)nc3nn2c(C)c1CCC(=O)O the results were QS inhibitor -3 and Prostate diff 4.
CCn1cc(C(=O)NCCCN2CCC(C)CC2)c2cc(OC)c(OC)cc2c1=O was read as QS inhibitor 2 and Prostate diff 9.
